# GoLoco inh red – RGS12 GoLoco-Gai1 interaction inhibition; actives 0.44% (n = 230,000); Gai1:RGS12 GoLoco peptide FP, rhodamine, 10 min; Potency, µM (top dose mostly 61.6 µM), inactives show at the highest dose activity, negative = inhibition, most hits filed as inhibitors; P63096; AID 880; active = well fitted inhibition curve with a large enough effect, not every such curve was filed as active; inactive = no such curve, though single readings can be large or run the other way; also: potency is read from the fitted curve at half-maximal effect; % is scaled to controls: 0 for no effect and ±100 for the full control effect; nearly all actives have a fitted effect of over 30% in size
# HTT aggregate – reduces HttQ103-GFP aggregates in PC12 cells; AID 1688; actives 1.1% (n = 220,000); Potency, µM (highest dose often 46.1 µM), without a hit: at the highest dose activity change, negative = inhibition, usual class: inhibitors; PC12 HttQ103-GFP aggregates, Acumen cytometry, 40 h; active = well fitted curve in the direction sought with a large enough effect; inconclusive = small, poorly fitted or top-dose-only effect, or another doubt; inactive = no such curve, though single readings can be large; an effect the other way counts as inactive or inconclusive; also: potency is read from the fitted curve at half-maximal effect; % is scaled to controls: 0 for no effect and ±100 for the full control effect; nearly all actives have a fitted effect of over 60% in size
#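 PC12/HTTQ103-GFP, ecdysone-inducible; teb 100 nM; cpd qHTS titration; GFP aggregates read on laser cytometer, Ex 488/Em 500-530 nm.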
# PNC inhibitor – perinucleolar compartment assembly inhibition; PC3M PTB-GFP, PNC prevalence imaging, 16 h; hits give low values; activity change (PNC), negative = inhibition, % at 10 µM; actives 3.1% (n = 140,000);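 active = readout at or below -70, meaning at least 70% loss of cells showing the perinucleolar compartment, a nuclear body marking cancer cells; inconclusive = readout between -30 and a set limit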;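 also: plate controls were DMSO wells for no effect and camptothecin positive control wells for full effect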
#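 PC3M cells stably expressing PTB-GFP, 750–1000 cells/well, treated 16 h at 37 °C with compound (23 nl of library stock), in duplicate. After paraformaldehyde fixation and Hoechst stain, imaged at 20x; PNC prevalence scored by image analysis.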
# HPGD block – blocks human HPGD enzyme activity; P15428; purified HPGD, NADH fluorescence kinetic, PGE2 substrate; Potency, µM, without a hit: top-dose activity change, negative = inhibition, hits mostly inhibitors; actives 4.3% (n = 150,000); also: potency is read from the fitted curve at half-maximal effect; % is scaled to controls: 0 for no effect and ±100 for the full control effect
#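 NADH formation kinetics: reaction with 30 uM PGE2 and 1 mM NAD+ (final), 20 nM enzyme, Tris-HCl pH 8 with Tween 20, after 15 min compound preincubation at room temperature. Fluorescence change, last versus first of five reads.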
# ALDH1A1 inh – ALDH1A1 (human) enzyme inhibition; P00352; Purified ALDH1A1, NADH fluorescence, propionaldehyde substrate; Potency, µM (titrated, usually from 75.3 µM), inactives show at the top dose activity, negative = inhibition, usual class: inhibitors; actives 7.3% (n = 220,000);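 also: potency is read from the fitted curve at half-maximal effect; plate controls were no enzyme wells and a reference inhibitor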
# Target sequence (P00352 whole entry, looked up): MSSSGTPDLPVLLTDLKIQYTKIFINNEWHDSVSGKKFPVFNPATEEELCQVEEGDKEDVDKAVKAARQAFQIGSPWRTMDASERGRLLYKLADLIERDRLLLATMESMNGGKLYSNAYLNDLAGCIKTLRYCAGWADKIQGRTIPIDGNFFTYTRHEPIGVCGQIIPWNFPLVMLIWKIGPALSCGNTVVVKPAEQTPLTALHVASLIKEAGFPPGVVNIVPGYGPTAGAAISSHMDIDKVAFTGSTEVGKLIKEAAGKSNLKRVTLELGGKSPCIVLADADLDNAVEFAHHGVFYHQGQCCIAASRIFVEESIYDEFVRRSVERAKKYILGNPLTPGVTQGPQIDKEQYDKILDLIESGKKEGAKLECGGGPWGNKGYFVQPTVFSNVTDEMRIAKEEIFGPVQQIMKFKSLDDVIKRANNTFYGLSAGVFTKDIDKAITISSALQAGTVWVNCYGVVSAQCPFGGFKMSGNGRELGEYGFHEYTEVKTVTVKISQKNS
# HTT cytoprotect – cytoprotection in Huntington HTT-Q103 PC12 cell model. PC12 HTT-Q103 induced, cytoprotection, ATP luminescence, 40 h. Potency, µM (doses to about 56.4 µM), without a hit: cytoprotection (ATP increase), hits mostly activators. actives 0.14% (n = 230,000); active = well fitted curve in the direction sought with a large enough effect; inconclusive = small, poorly fitted or top-dose-only effect, or another doubt; inactive = no such curve, though single readings can be large; an effect the other way counts as inactive or inconclusive; also: potency is read from the fitted curve at half-maximal effect; % of control where 0% means no effect; nearly all actives have a fitted effect of over 45% in size
#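 Quantitative HTS on tebufenozide-induced (100 nM) PC12 cells expressing HTTQ103 exon 1–GFP; compounds tested as a concentration series; survival measured via cellular ATP.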
# Starred values were filed as active, the others as inactive; ? = inconclusive; · = no result shown; ! = not confirmed by another sample; [ ] = remark or other dose. Sampled rows, rich in hits. Any-hit rate of the full collection: about 11%. Unless noted, calls follow the shape of the dose curve; as a rule, active = well fitted inhibition curve with a large enough effect (not every such curve was filed as active); inconclusive = small, poorly fitted or top-dose-only effect, or another doubt; inactive = no such curve, though single readings can be large or run the other way.
SMILES,GoLoco inh red,HTT aggregate,PNC inhibitor,HPGD block,ALDH1A1 inh,HTT cytoprotect
COC(=O)c1cc(=O)n(Cc2ccc3c(c2)OCO3)c(=Nc2ccccc2)s1,1%,?,-18,-21%,0.63µM*,0%
CCOc1ccc(C2CC(=O)c3c([nH]c(C(=O)OC)c3C)C2)cc1OC (stereo not given),4%,5%,-19,-5%,3%,?
O=C1/C(=C/c2ccc(O)c([N+](=O)[O-])c2)SC(=S)N1Cc1ccccc1,117%,?,·,·,4µM*,·
Cc1nc2ccccn2c1C(=O)NNS(=O)(=O)c1ccc(C(C)(C)C)cc1,4%,-28%,?,-1%,1.1µM*,21%[0.074 µM]
C(=N\Nc1nc2ccccc2[nH]1)/c1ccc2ncccc2c1,10%,-1%[9.22 µM],·,·,·,-32%[10 µM]
COc1cc(O)oc1C=Nc1ccccc1,-21%,-2%,12,-26%,20µM*,?
CC(=O)Nc1cccc(C(=O)N/N=C/c2ccccc2F)c1,-11%,-3%,36,35µM*,4%,-17%[10 µM]
COC(=O)C1=C(C)NC(=O)NC1c1ccc(-c2ccc(F)cc2)o1 (stereo not given),6%,5%,·,·,-8%,14%
O=C(NC1CC2CCC(C1)N2Cc1nnnn1Cc1ccco1)NC12CC3CC(CC(C3)C1)C2 (stereo not given),5%,-5%,-23,21%,7.9µM*,-7%[10 µM]
N#Cc1nc(COc2ccccc2F)oc1NCCc1ccccc1,0%,-10%,?,13µM*,-10%,17%[10 µM]
COc1ccc(-n2c(Cn3nnc4ccccc43)n[nH]c2=S)cc1,3%,10%,?,-13%,6%,·
COc1cc(/C=C2/C(=O)CNC2=O)ccc1O,56%,8%,·,·,13µM*,-22%[10 µM]
CCOc1ccc2noc3c2c1C(=O)c1ccccc1-3,-15%,-30%,?,-12%,?,0%
CCOC(=O)COc1ccccc1/C=C\[N+](=O)[O-],-4%,-11%,?,16µM*,4.5µM*,-32%[10 µM]
Cc1ccc(C(=O)NCC(C)(C)N2CCOCC2)s1,-9%,2%,4,2%,0%,-3%
Cn1c(=O)c(-c2ccc(Cl)cc2)nc2cnc(Oc3ccccc3)nc21,16%,·,·,-8%,?,19%
CCOC(=O)c1c(C)c(C(=O)NC(C)COC)c(C)n1CC (stereo not given),10%,-9%,-102*,-19%,4%,23%[10 µM]
CC(=O)Oc1c(/C=C(\C#N)C(N)=O)[nH]c2ccccc12,-4%,8%,19,?,-2%,·
O=C(O)CCCC(=O)Nc1ccc(OCc2nc3ccccc3s2)cc1,-1%,-13%[9.22 µM],·,·,1.8µM*,-9%[10 µM]
CC(=O)OCC(=O)Nc1c(C)cccc1C,-4%,4%,·,·,3%,-9%
CCc1ccc(OCC(=O)NCCN(C)C)c(Br)c1,-2%,-26%,-16,-23%,-3%,-13%
O=C(Nc1nccs1)C12CC3CC(C1)CC(C(=O)Nc1nccs1)(C3)C2,2%,-28%,-88*,-13%,-17%,-10%
C[C@@H](C(=O)O)[C@H]1C[C@]1(C)[C@H](NC(=O)OCc1ccccc1)c1ccccc1,3%,9%,16,-6%,7.1µM*,14%
CCN1c2ccccc2NC2C1C(C(C)=O)C(=O)N2c1ccc(Cl)cc1 (stereo not given),65%,?,-23,-13%,14µM*,-49%
O=C1CC(Sc2cccs2)C(=O)N1c1ccccc1 (stereo not given),5%,-6%[9.22 µM],·,·,13µM*,4%[10 µM]
SMILES,GoLoco inh red,HTT aggregate,PNC inhibitor,HPGD block,ALDH1A1 inh,HTT cytoprotect
CCCCCCCCCCCCCCCCCCOC[C@@H](O)COP(=O)([O-])OCC[N+](C)(C)C,0%,·,·,-5%,5%,?
O=C1CC(N2CCSCC2)C(=O)N1c1ccccc1 (stereo not given),11%,·,·,·,?,·
CC1Cc2ccccc2N1C(=O)CSc1nnnn1C(C)C (stereo not given),8%,4%,-3,-6%,28µM*,-47%
CCCCCCCCNC(C)C(O)c1ccc(SC(C)C)cc1 (stereo not given),5%,?,-115*,-3%,7.9µM*!,-98%
CC(=O)c1c(O)cc(C)n(-c2ccc(F)cc2)c1=O,11%,0%[9.22 µM],·,·,2%,-20%
CCn1c2ccccc2c2nnc(SCC(=O)N(C)C3CCS(=O)(=O)C3)nc21 (stereo not given),-4%,8%,-1,-19%,?,·
NS(=O)(=O)c1ccc(N=Nc2ncccc2O)cc1,87%[14.2 µM],·,·,-13%,8%[13.5 µM],-8%[10 µM]
COC(=O)c1sccc1NC(=O)COc1ccc(F)cc1Cl,11%,-8%[9.22 µM],·,·,9%,14%[10 µM]
CCOC(=O)CNS(=O)(=O)c1cc(-c2n[nH]c(=O)c3ccccc23)ccc1C,14%,-1%,17,3.5µM*,14µM*,2%
Cc1ccc(N2C(=O)C3NN=C(C(=O)OCc4ccccc4)C3C2=O)c(C)c1 (stereo not given),-11%,4%,19,-2%,10%,17%[10 µM]
COCCNc1nc(-c2cc(C)n(CCc3ccc(OC)cc3)c2C)cs1,104%,-18%,·,·,10µM*,-34%
Cc1ccc(NC(=O)Cn2cnc3cc([N+](=O)[O-])ccc3c2=O)c(Cl)c1,0%,19%[9.22 µM],·,·,2.8µM*,-2%[10 µM]
CN(C)/C=C1\NC(=S)N(c2ccc(Cl)cc2)C1=O,68%,-7%[9.22 µM],·,·,20µM*,8%[10 µM]
CCCCCCOc1ccc(C(=O)O)cc1C#N,1%,-10%,?,20µM*,16%,·
Cc1ccc(S(=O)(=O)NNC(=O)C2CCN(Cc3ccccc3)CC2)cc1,7%,5%,-100*,-8%,8%,19%[10 µM]
FC(F)(F)c1ccccc1-c1cncnc1NCCN1CCOCC1,-1%,·,·,·,15%,-44%
O=C(Nc1ccc(Nc2ccncc2)cc1)c1ccc(Nc2ccnc3ccc([N+](=O)[O-])cc23)cc1[N+](=O)[O-],36%,-3%[9.22 µM],·,·,31%,-10%[10 µM]
COc1cccc(-c2ccc3ncnc(NCCNC(C)=O)c3c2)c1,12%,·,·,·,?,-116%
O=C(Nc1ccccc1)N(CCCN1CCOCC1)Cc1ccccc1F,4%,0%,-109*,-4%,3%,-41%
